# TDP1 cell noCPT = qHTS for Inhibitors of human tyrosyl-DNA phosphodiesterase 1 (TDP1): qHTS in cells in absence of CPT; actives 15% (n = 420,000); DT40 Tdp1-/- hTDP1 cells, no CPT, ATP luminescence, 48 h; AID 686978, 2013; Potency, µM (series often up to 46.2 µM), for the others: at the highest dose activity change, negative = growth inhibition, usual class: inhibitors; further: nearly all actives have a fitted effect of over 55% in size
#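 Growth kinetics read by CellTiter-Glo luminescence after ≥48 hr at 37 °C. Cells: DT40 Tdp1-/- stably carrying human TDP1, 400 per well, compound exposure in the absence of CPT (DMSO vehicle).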
# DT40 TDP1 CPT = DT40-hTDP1 cell growth loss with CPT; chicken DT40 Tdp1-/-;hTDP1 cells + 20 nM CPT, ATP luminescence, 48 h; Potency, µM (highest dose often 46.2 µM), without a hit: at the top dose activity change, negative = growth inhibition, most hits filed as inhibitors; actives 12% (n = 420,000); further: nearly all actives have a fitted effect of over 55% in size
#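 Chicken DT40 Tdp1-/- cells complemented with human TDP1, 400 cells/well, exposed to compounds plus 20 nM camptothecin for at least 48 h at 37 C; viability read as ATP content by CellTiter-Glo luminescence.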
# RORg inh = ROR gamma (mouse) transcription inhibition; actives 5.4% (n = 310,000); P51450; Drosophila S2 Gal4-RORgamma UAS-luciferase reporter, 20 h; AID 2551; Potency, µM (highest dose often 53.6 µM), for inactives: at the top dose activity change, negative = inhibition, usual class: inhibitors; further: nearly all actives have a fitted effect of over 60% in size
#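 Stable Schneider cell line, Gal4 DNA-binding domain fused to ROR gamma, UAS-luciferase. Cmpd 1 hr RT → CuSO4 700 uM final → 20 hr RT → luciferase reagent 10 min → luminescence.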
# ELG1 repair inh = blocks ELG1-dependent DNA repair in HEK293T cells; HEK293T ELG1-luciferase reporter, luminescence, 16 h; DNA damage induced by 5-fluorouridine; Potency, µM (doses to about 46.1 µM), without a hit: top-dose activity change, negative = inhibition, hits mostly inhibitors; actives 2.3% (n = 330,000); further: nearly all actives have a fitted effect of over 55% in size
#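 Reporter activity after DNA damage by 5-fluorouridine is monitored. Compound-treated cells incubate 16 hr at 37 °C, then ONE-Glo is added for 30 min before luminescence reading.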
# ALOX12 inh = inhibitors of human 12S-lipoxygenase ALOX12; Potency, µM (titrated, usually from 108 µM), inactives show top-dose activity change, negative = inhibition, hits mostly inhibitors; actives 1.1% (n = 580,000); P18054; purified 12hLO, xylenol orange hydroperoxide absorbance
# Target sequence (P18054 whole entry, looked up): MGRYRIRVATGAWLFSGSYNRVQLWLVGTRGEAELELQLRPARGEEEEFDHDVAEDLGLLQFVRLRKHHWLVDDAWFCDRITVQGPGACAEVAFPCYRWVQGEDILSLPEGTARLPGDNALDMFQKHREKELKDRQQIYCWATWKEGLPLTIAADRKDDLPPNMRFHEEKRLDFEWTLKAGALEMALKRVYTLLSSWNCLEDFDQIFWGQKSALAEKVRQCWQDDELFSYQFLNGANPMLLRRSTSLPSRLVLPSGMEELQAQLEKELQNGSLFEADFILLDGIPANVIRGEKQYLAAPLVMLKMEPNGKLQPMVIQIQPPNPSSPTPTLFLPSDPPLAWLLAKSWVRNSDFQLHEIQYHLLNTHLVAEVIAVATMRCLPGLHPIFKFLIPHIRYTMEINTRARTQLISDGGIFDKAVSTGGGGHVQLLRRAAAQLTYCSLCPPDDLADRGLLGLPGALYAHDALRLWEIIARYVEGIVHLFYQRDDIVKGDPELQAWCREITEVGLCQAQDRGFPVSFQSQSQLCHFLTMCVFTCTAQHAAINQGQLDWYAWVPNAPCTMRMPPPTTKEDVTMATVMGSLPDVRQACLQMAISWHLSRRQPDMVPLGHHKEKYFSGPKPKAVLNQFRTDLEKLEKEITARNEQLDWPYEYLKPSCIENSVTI
#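 Purified human 12hLO at 150 nM in 25 mM Hepes, 0.01% Triton X-100, pH 7.0, preincubated 15 min at room temperature with compound. Reaction started with 40 uM arachidonic acid, 30 min at room temperature. Hydroperoxide measured by Fe-xylenol orange, 573/405 nm absorbance ratio.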
# VP16 counter = counter-screen for ROR gamma inhibitors: Gal4-VP16 reporter; actives 3.5% (n = 310,000); Drosophila S2 Gal4-VP16 UAS-luciferase, luminescence, 20 h; Potency, µM (titrated, usually from 53.6 µM), inactives show top-dose activity, negative = inhibition, usual class: inhibitors;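 further: Gal4-VP16 expression switched on by copper sulfate through the metallothionein promoter; nearly all actives have a fitted effect of over 50% in size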
# An asterisk follows results filed as active; i = inactive; ? = inconclusive; · = no result shown; [ ] = another dose, or the depositor's remark. The list is not random: actives were taken first. Their share in the collection is about 15%. The call rests on the fitted dose curve; in most records, active means well fitted curve in the direction sought with a large enough effect; inconclusive means small, poorly fitted or top-dose-only effect, or another doubt; inactive means no such curve, though single readings can be large; an effect the other way counts as inactive or inconclusive. On the % scale 0 is the no-effect control and ±100 the full control effect; potency means the concentration at half of the fitted maximal effect.
SMILES,TDP1 cell noCPT,DT40 TDP1 CPT,RORg inh,ELG1 repair inh,ALOX12 inh,VP16 counter
CCOc1ccc(C2CC(=O)Nc3c2c(=O)nc(SCc2ccccc2C)n3C)cc1OC (stereo not drawn),5.8µM*,9.2µM*,·,·,5.0%,·
CCOC(=O)COc1ccc(Br)cc1/C=C\c1[nH]c(=O)[nH]c(=O)c1[N+](=O)[O-],23.1µM*,23.1µM*,7.8%,-2.2%,-13.7%,-6.9%
Cc1nnc(SCc2c(C(=O)NC(C)C)oc3ccccc23)s1,·,·,·,·,8.8%,·
COc1ccc(CCNC(=O)CCCn2c(=O)c3cccn3c3cccnc32)cc1OC,?,?,·,·,-18.5%,·
Cc1[nH]n(-c2ccccc2)c(=O)c1/C=N/NC(=O)c1ccccc1F,5.17µM*,6.51µM*,0.501µM*,2.31µM*,0.0%,1µM*
COc1cc(NC(=O)Cn2nc3ccc(SC4CCCCC4)nn3c2=O)cc(OC)c1OC,·,·,·,·,12.8%,·
O=C(NC1CCCC1)c1cc(-c2ccc(Cl)c(Cl)c2)nc2ccccc12,·,·,·,·,-22.5%,·
CC(=O)Nc1ccc(N2CCC(C)CC2)c([N+](=O)[O-])c1,-18.4%,-14.3%,6.1%,?,-20.6%,-3.4%
O=C(N1CCOCC1)N1CCN(c2nc(-c3ccc(F)cc3)cs2)CC1,16.4µM*,?,30.7%,-8.0%,-4.9%,12.9%
O=C(COC(=O)c1ccccc1Sc1ccc(C(F)(F)F)cc1[N+](=O)[O-])NC1CCCc2ccccc21 (stereo not drawn),·,·,·,·,10.2%,·
Cn1c(=S)oc2ccccc21,-5.2%,24.4%,-2.3%,-13.1%,241.9%,-10.5%
Cc1ccc(-c2nsc3c(N4CCN(C(=O)c5ccco5)CC4)ncnc23)cc1,·,·,21.1%,?,·,-3.2%
COCCNC(=O)C1CCN(c2nc3ccccc3nc2C(F)(F)F)CC1,-20.4%,?,·,·,-1.5%,·
COc1cccc(C2c3[nH]c4ccccc4c3C[C@H]3C(=O)N(c4ccccc4C(=O)NCCCN4CCOCC4)C(=O)N23)c1 (stereo partly drawn),13µM*,11.6µM*,8.6%,?,-17.6%,?
Cc1cn2nc(C(=O)Nc3ccc4c(c3)OCCO4)cc2c(N(C)Cc2ccccc2)n1,·,·,·,·,44.2%,·
O=c1c2cc([N+](=O)[O-])ccc2nc(CN2CCN(c3ccccn3)CC2)n1-c1ccccc1F,14.6µM*,?,9.9%,?,13.5%,6.9%
CN(C)Cc1ccccc1-c1ccc2ncnc(NCc3cccs3)c2c1,?,?,18.5%,·,?,-2.5%
O=S(=O)(Nc1ccc2c(c1)OCCO2)c1ccc(F)c(F)c1,?,-19.0%,12.8%,?,19.2%,-8.8%
COc1ccccc1CCC(=O)Oc1ccc(C#N)cc1OC,24.4%,6.1%,?,2.6%,·,11.2µM*
COc1ccc(Br)cc1CN(C)C(=O)c1ccccc1OCc1c(C)noc1C,16.4µM*,?,·,-23.9%,12.4%,·
C/C(=N\Nc1cc(-c2ccccc2)nc(-c2ccccc2)n1)c1ccc(O)c(C)c1,?,?,8.91µM*,?,-2.7%,12.6µM*
CN1CCN(c2nc(-c3ccc(Cl)s3)cs2)CC1,?,2.1%,?,?,8.91µM*,5.8%
COc1ccc(NC(=O)CC2SC(N3CCCC3)=NC2=O)cc1Cl (stereo not drawn),?,-21.0%,·,2.2%,-8.7%,·
Cc1nnc(N2CCCC(C(=O)NCCc3ccccc3)C2)c2nn(-c3ccccc3)c(C)c12 (stereo not drawn),18.4µM*,?,·,·,18.8%,·
NCC1CCN(c2nc3ccccc3c3c2CCCC3)CC1,11.6µM*,20.6µM*,·,·,?,·
SMILES,TDP1 cell noCPT,DT40 TDP1 CPT,RORg inh,ELG1 repair inh,ALOX12 inh,VP16 counter
Cc1ccc2c(/C=C/c3ccc(N(C)C)cc3)ccnc2c1C,?,12.6µM*,·,·,·,·
Fc1cc(F)c2nc(Nc3nc4cc5c(cc4s3)OCO5)sc2c1,-25.8%,-7.4%,15.8µM*,?,-23.9%,?
CC1Cc2ccccc2N1C(=O)c1cc2sccc2n1Cc1ccc(F)cc1 (stereo not drawn),16.4µM*,?,8.1%,-5.2%,53.3%,-17.7%
O=C1/C(=C/c2ccc(O)cc2)CCc2ccc([N+](=O)[O-])cc21,16.4µM*,?,31.8%,?,-24.6%,1.3%
COc1ccc(C(=O)N2CCC3(CCCN(Cc4cc(C(F)(F)F)cc(C(F)(F)F)c4)C3)CC2)cc1,?,20.6µM*,-24.0%,·,?,-1.0%
CN1CC(=O)N(C2CCCNC2)Cc2c(NCc3ccc4c(c3)OCO4)ncnc21 (stereo not drawn),·,·,·,·,4.47µM*,·
Cc1ccc2c(c1)C1CN(C)CCC1N2C(=O)COc1ccc(N(C)C(=O)c2ccccc2)cc1 (stereo not drawn),13µM*,5.17µM*,37.1%,-7.0%,-11.5%,-0.7%
COc1cc(/C=C2\SC(=S)N(Nc3ncc(C(F)(F)F)cc3Cl)C2=O)ccc1O,?,20.6µM*,19.2%,?,·,-30.0%
Cc1ccc(S(=O)(=O)N2CCN(c3ccc([N+](=O)[O-])c(Sc4nncn4C)c3)CC2)cc1,?,?,?,-5.1%,-15.4%,2.4%
Cc1ccc(NC(=O)CS(=O)CC(=O)Nc2ccc(N3CCOCC3)cc2)cc1Cl (stereo not drawn),29.1µM*,20.6µM*,-1.6%,?,?,?
CC(NCc1ccc(-c2ccccc2)cc1)C(O)c1ccccc1 (stereo not drawn),18.4µM*,?,?,-28.8%,?,2.82µM*
Cc1ccc(C(=O)Nc2ccc(NC(=O)c3cccs3)cc2)cc1[N+](=O)[O-],-15.5%,?,-14.7%,-2.1%,-4.2%,-3.6%
Nc1nc(N)c(N=Nc2ccc(Cl)cc2)c(=O)[nH]1,-16.3%,?,-12.4%,13.7%,?,-13.5%
Cc1ccc2nc(-c3ccsc3)c(NC3CCCC3)n2c1,13µM*,10.3µM*,?,-12.4%,-3.6%,-25.9%
CCOC(=O)C1=C(c2ccccc2)N=c2s/c(=C\c3ccc(O)cc3)c(=O)n2C1c1cccs1 (stereo not drawn),16.4µM*,11.6µM*,39.4%,?,-7.6%[57.4 µM],-12.7%
COc1cc2c(NC3CCN(C)CC3)nc(N3CCCN(C)CC3)nc2cc1OCCCCN(C)C,?,-24.8%,·,·,·,·
Cc1ccc(S(=O)(=O)N2C[C@]3(O)C[C@@H]4C(=O)N(c5ccccc5)C(=O)[C@@H]4C[C@]3(OC(=O)NCc3ccccc3)C2)cc1,-23.6%,-7.4%,·,·,28.6%,·

# Bioassay records deposited in PubChem by National Center for Advancing Translational Sciences (NCATS).
